Test results as given in the supplement of paper PMC7858590.
Where “and” joins values, the source holds several entries; their conditions need not be identical. Equal values may be shown once.

Each compound was assayed on human monocyte-derived macrophages (polarized) (assay: cell shape (eccentricity) Z-score vs DMSO control; higher = more elongated, M2-like morphology). Conditions: 5 µM; 24 h; macrophage state: M2-polarized (IL-4 + IL-13), cytokines present during treatment.
Procedure: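 Primary-screen hits were rescreened on polarized hMDMs with the differentiating cytokines (IL-4 + IL-13 or IFNg + TNFa) kept in the medium during treatment with compound at 5 uM for 24 h. The eccentricity Z-score vs DMSO wells is averaged over experiments.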

Structure (SMILES) | cell shape (Z-score)
CC(C)c1ccc(Cn2ccc3c4c(N)nc(NC5CC5)nc4ccc32)cc1 | -11
CCOc1nc2cccc(C(=O)OC(C)OC(=O)OC3CCCCC3)c2n1Cc1ccc(-c2ccccc2-c2nn[nH]n2)cc1 (stereo unspecified) | -2.81
CC(=O)O[C@@H]1C[C@H]2C(C)(C)C(=O)C=C[C@]2(C)[C@H]2CC[C@@]3(C)[C@H](c4ccoc4)OC(=O)[C@H]4O[C@]43[C@@]21C | -8.96
Cc1cc(C(C)(C)CC(C)(C)C)ccc1OCCOCC[N+](C)(C)Cc1ccccc1 | -3.9
CC(=O)O[C@H]1C(=O)[C@@]2(C)[C@H]([C@H](OC(=O)c3ccccc3)[C@]3(O)C[C@H](OC(=O)[C@H](O)[C@@H](NC(=O)c4ccccc4)c4ccccc4)C(C)=C1C3(C)C)[C@]1(OC(C)=O)CO[C@@H]1C[C@@H]2O | -14.3 and -18.7
COc1cc(O)c2c(=O)c(OC)c(-c3ccc(OC)c(OC)c3)oc2c1 | -8.25
CCCCc1ccc2[nH]c(NC(=O)OC)nc2c1 | 0.889
CC(Nc1nc(N2CCCC2)nc2ccccc12)c1ccccc1 (stereo unspecified) | -11.8
CN1c2ccccc2C(=O)N2CCc3c([nH]c4ccccc34)[C@@H]21 | -7.76
O=C1c2ccccc2-c2nc3nonc3nc21 | -2.4
c1ccc2cc(C3=NCCN3)ncc2c1 | 0.271
CC(C)C1C2CCC(C2)C1N (stereo unspecified) | -1.17
C[C@H]1CN([C@@H](C)CO)C(=O)Cc2cc(NC(=O)CCC(F)(F)F)ccc2O[C@H]1CN(C)S(=O)(=O)c1ccc(Cl)cc1 | -11
O=C(Nc1ccc([N+](=O)[O-])cc1O)Nc1ccccc1Br | -12.2
C[C@H]1CN([C@@H](C)CO)S(=O)(=O)c2ccc(C#Cc3ccncc3)cc2O[C@@H]1CN(C)C(=O)Nc1ccc2c(c1)OCO2 | 5.87
O=C1c2ccccc2C(Cc2ccnc(F)c2)(Cc2ccnc(F)c2)c2ccccc21 | 1.79
